Some test systems named below: NCI-H23 lung; NCI-H226 lung; HOP-62 NSCLC; NCI-H460 lung; HOP-92 NSCLC; NCI-H522 lung; A549/ATCC NSCLC; 786-0 renal; COLO 205 colon.
Common to all, as to assay: NCI-60 one-dose screen, 48 h (100 = growth as untreated, 0 = no growth, -100 = all killed)
The test system of a further assay is NCI-H322M lung. Particulars: 10 µM unless noted.

Several values for one entry are separate records, joined by “and”; a condition that tells them apart may be missing. Identical values can stand only once. Compounds without any hit were thinned out: in the full panel of roughly 83,000, 20% have a hit.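 Values shown are percent growth following 48 h exposure of cells in 96-well plates to a single concentration of compound; below 10 was considered active.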 Values without a mark were called inactive. Activity calls are given as the source filed them.

On to `COc1ccc(-c2ccc(-c3ccc(C(=N)N)cn3)o2)cc1Cl`, for which the growth in the assay with NCI-H23 lung (10 µM unless noted) was 69.3%; in the assay on NCI-H226 lung (10 µM unless noted) it was 81.4%; in the assay on NCI-H322M lung, 77.2%; with HOP-62 NSCLC (10 µM unless noted), 67.5%; in the assay on NCI-H460 lung (10 µM unless noted), 0.593% (active); in the assay on HOP-92 NSCLC (10 µM unless noted), 36.4%. Also, the growth in the assay on NCI-H522 lung (10 µM unless noted) was 59.5%; with A549/ATCC NSCLC (10 µM unless noted), 21.2%; with 786-0 renal (10 µM unless noted), -6.3% (active).

Take `Cc1ccc2[nH]c(=S)[nH]c(=O)c2c1`: the growth in the assay on NCI-H23 lung (10 µM unless noted) was 100%; in the assay with NCI-H226 lung (10 µM unless noted), 102%; in the assay on NCI-H322M lung, 102%; in the assay on HOP-62 NSCLC (10 µM unless noted), 99.4%; in the assay with NCI-H460 lung (10 µM unless noted), 106%; in the assay on HOP-92 NSCLC (10 µM unless noted), 93.4%. Besides, the values for the growth with NCI-H522 lung (10 µM unless noted), in the assay with A549/ATCC NSCLC (10 µM unless noted) and with 786-0 renal (10 µM unless noted) were 94.7%, 98.9% and 94.9%, respectively.

In the case of `COc1ccc(C(=O)/C=C/c2ccc(OCc3ccc(Cl)cc3)cc2)cc1OC`, the growth in the assay on NCI-H23 lung (10 µM) is 84.1%; with NCI-H23 lung (100 µM), 29.2%; in the assay on NCI-H226 lung (10 µM) it was 87.1%; in the assay on NCI-H226 lung (100 µM) it was -7.94% (active); in the assay with NCI-H322M lung, 40.4% [100 µM]; in the assay on HOP-62 NSCLC (10 µM) it was 104%. For the same compound, the growth in the assay on HOP-62 NSCLC (100 µM) is 5.95% (active); in the assay on NCI-H460 lung (10 µM) it was 95.3%; with NCI-H460 lung (100 µM), 6.18% (active); in the assay with HOP-92 NSCLC (10 µM), 104%; in the assay with HOP-92 NSCLC (100 µM), 12.5%; in the assay on NCI-H522 lung (10 µM) it was 82.5%. In addition, the growth is 2.45% (active) with NCI-H522 lung (100 µM); 85.9% in the assay with A549/ATCC NSCLC (10 µM); 13.7% in the assay on A549/ATCC NSCLC (100 µM); 106% in the assay with 786-0 renal (10 µM); -13.2% (active) in the assay on 786-0 renal (100 µM); 117% in the assay with COLO 205 colon (10 µM). The growth in the assay on COLO 205 colon (100 µM) is 41.8%.

In the case of `COc1cc(C=O)ccc1Oc1ccc([N+](=O)[O-])cc1[N+](=O)[O-]`, the growth is 95.6% in the assay with NCI-H23 lung (10 µM unless noted); 99.9% in the assay on NCI-H226 lung (10 µM unless noted); 104% in the assay with NCI-H322M lung; 94.2% in the assay with HOP-62 NSCLC (10 µM unless noted); 104% in the assay on NCI-H460 lung (10 µM unless noted); 78.8% in the assay with HOP-92 NSCLC (10 µM unless noted). In addition, the growth is 94.3% with NCI-H522 lung (10 µM unless noted), 88.4% in the assay with A549/ATCC NSCLC (10 µM unless noted) and 102% in the assay on 786-0 renal (10 µM unless noted).

For the compound `Cc1ccc(NC(=O)N/C(N)=N/c2nc(=O)c3ccccc3s2)cc1`, the growth is 94.1% in the assay with NCI-H23 lung (10 µM unless noted); 91.3% in the assay on NCI-H226 lung (10 µM unless noted); 93.9% in the assay on NCI-H322M lung; 91.7% with HOP-62 NSCLC (10 µM unless noted); 88.8% with NCI-H460 lung (10 µM unless noted); 86.4% in the assay on HOP-92 NSCLC (10 µM unless noted). Besides, the growth with NCI-H522 lung (10 µM unless noted) was 95.3%; in the assay on A549/ATCC NSCLC (10 µM unless noted), 103%; in the assay on 786-0 renal (10 µM unless noted) it was 98.6%.

Regarding `COc1cc(OC)cc(-c2ccc(-c3ccc(C(=N)N)cn3)s2)c1`, the growth in the assay with NCI-H23 lung (10 µM unless noted) was 94.6%; in the assay with NCI-H226 lung (10 µM unless noted) it was 70%; in the assay with NCI-H322M lung, 89.2%; in the assay on HOP-62 NSCLC (10 µM unless noted), 86%; in the assay with NCI-H460 lung (10 µM unless noted), 4.75% (active); with HOP-92 NSCLC (10 µM unless noted), 86.6%. The values for the growth in the assay with NCI-H522 lung (10 µM unless noted), with A549/ATCC NSCLC (10 µM unless noted) and with 786-0 renal (10 µM unless noted) were 78.7%, 63.2% and 74.3%, respectively.

Regarding `O=C1/C(=C/c2ccc(F)c(F)c2)CN(C(=O)C(Cl)Cl)C/C1=C\c1ccc(F)c(F)c1`, the growth with NCI-H23 lung (10 µM unless noted) was -81.2% (active); in the assay with NCI-H226 lung (10 µM unless noted), -17% (active); with NCI-H322M lung it was -86% (active); in the assay on HOP-62 NSCLC (10 µM unless noted), -57.7% (active); in the assay with NCI-H460 lung (10 µM unless noted), -71.9% (active); in the assay with HOP-92 NSCLC (10 µM unless noted) it was -62.6% (active). The growth was -81.8% (active) in the assay on NCI-H522 lung (10 µM unless noted), -52.1% (active) with A549/ATCC NSCLC (10 µM unless noted) and -96% (active) in the assay on 786-0 renal (10 µM unless noted).

On to `O=C(Nc1ccccc1C(=O)N/N=C(\c1ccccc1)c1ccccn1)c1ccccc1`, for which the growth is 24.9% in the assay with NCI-H23 lung (10 µM unless noted); 18.1% in the assay on NCI-H226 lung (10 µM unless noted); 29.1% with NCI-H322M lung; 9.93% (active) with HOP-62 NSCLC (10 µM unless noted); -0.498% (active) with NCI-H460 lung (10 µM unless noted); 34.9% with HOP-92 NSCLC (10 µM unless noted). Besides, the growth in the assay with NCI-H522 lung (10 µM unless noted) is 0.831% (active); with A549/ATCC NSCLC (10 µM unless noted), 9.7% (active); in the assay with 786-0 renal (10 µM unless noted) it was 9.15% (active).

With `Nc1nc2c(s1)CCc1cn(S(=O)(=O)c3ccccc3)cc1-2`, the growth with NCI-H23 lung (10 µM unless noted) is 94.5% and 104%; in the assay on NCI-H226 lung (10 µM unless noted), 82.9%; with NCI-H322M lung, 93.7% and 114%; in the assay with HOP-62 NSCLC (10 µM unless noted) it was 91.5% and 112%; in the assay on NCI-H460 lung (10 µM unless noted), 95.1% and 101%; with HOP-92 NSCLC (10 µM unless noted), 63.3%. The growth was 82.4% and 92.9% in the assay with NCI-H522 lung (10 µM unless noted); 78.5% and 101% in the assay with A549/ATCC NSCLC (10 µM unless noted); 92.7% and 104% in the assay with 786-0 renal (10 µM unless noted).

In the case of `Cn1cc(-c2csc(-c3cn(CCOC(N)=O)c4ccccc34)n2)c2cccnc21`, the growth in the assay with NCI-H23 lung (10 µM unless noted) was 81.2%; in the assay with NCI-H226 lung (10 µM unless noted) it was 86.4%; in the assay on NCI-H322M lung, 90.8%; in the assay with HOP-62 NSCLC (10 µM unless noted) it was 74.5%; in the assay with NCI-H460 lung (10 µM unless noted) it was 82.4%; with HOP-92 NSCLC (10 µM unless noted), 83.1%. Further, the values for the growth in the assay with NCI-H522 lung (10 µM unless noted), with A549/ATCC NSCLC (10 µM unless noted) and in the assay on 786-0 renal (10 µM unless noted) were 24.2%, 67.4% and 87.4%, respectively.

Turning to `CC(=O)/C=C/c1ccc(N(CCO)Cc2ccc(C(C)(C)C)cc2)cc1`, the growth is 75.5% in the assay with NCI-H23 lung (10 µM); -70.7% (active) in the assay on NCI-H23 lung (100 µM); 72.9% in the assay with NCI-H226 lung (10 µM); -78.1% (active) in the assay on NCI-H226 lung (100 µM); 78.6% with HOP-62 NSCLC (10 µM); -92.7% (active) with HOP-62 NSCLC (100 µM). The growth in the assay on NCI-H460 lung (10 µM) is 74.4%; in the assay on NCI-H460 lung (100 µM), -86% (active); with HOP-92 NSCLC (10 µM), 54.7%; in the assay on HOP-92 NSCLC (100 µM), -94.5% (active); in the assay with NCI-H522 lung (10 µM), 70.1%; with NCI-H522 lung (100 µM) it was -71% (active). Also, the growth with A549/ATCC NSCLC (10 µM) is 66.3%; with A549/ATCC NSCLC (100 µM), -99.3% (active); in the assay on 786-0 renal (10 µM) it was 87.5%; with 786-0 renal (100 µM) it was -93.4% (active); in the assay on COLO 205 colon (10 µM) it was 90.1%; in the assay on COLO 205 colon (100 µM), -76.6% (active).

For `N#CC(Cc1cccc2ccccc12)c1cc2ccccc2[nH]1` (configuration not stated), the growth was 85% in the assay on NCI-H23 lung (10 µM unless noted); 83.1% with NCI-H226 lung (10 µM unless noted); 84.8% in the assay on NCI-H322M lung; 78.4% in the assay with HOP-62 NSCLC (10 µM unless noted); 99.8% with NCI-H460 lung (10 µM unless noted); 55.6% with HOP-92 NSCLC (10 µM unless noted). The growth was 75.5% in the assay with NCI-H522 lung (10 µM unless noted), 89.5% in the assay on A549/ATCC NSCLC (10 µM unless noted) and 95.3% with 786-0 renal (10 µM unless noted).
